Measured values published in PubChem BioAssay (NCATS).
Results filed as inconclusive are left out. Active and inactive are the calls of the source. Unless noted, calls follow the shape of the dose curve; as a rule, active = well fitted curve in either direction with a large enough effect (not every such curve was filed as active); inconclusive = small, poorly fitted or top-dose-only effect, or another doubt; inactive = flat fitted curve, though single readings scatter.

Key:
[1] = target: Lysosomal acid glucosylceramidase (Homo sapiens) (UniProt P04062); test: Glucocerebrosidase-p2 (AID 348; in the data active = potency below about 10 µM; also: potency is read from the fitted curve at half-maximal effect); conditions: purified GBA, blue fluorogenic substrate, 40 min
Sequence of Lysosomal acid glucosylceramidase (Homo sapiens) (P04062 whole entry, looked up): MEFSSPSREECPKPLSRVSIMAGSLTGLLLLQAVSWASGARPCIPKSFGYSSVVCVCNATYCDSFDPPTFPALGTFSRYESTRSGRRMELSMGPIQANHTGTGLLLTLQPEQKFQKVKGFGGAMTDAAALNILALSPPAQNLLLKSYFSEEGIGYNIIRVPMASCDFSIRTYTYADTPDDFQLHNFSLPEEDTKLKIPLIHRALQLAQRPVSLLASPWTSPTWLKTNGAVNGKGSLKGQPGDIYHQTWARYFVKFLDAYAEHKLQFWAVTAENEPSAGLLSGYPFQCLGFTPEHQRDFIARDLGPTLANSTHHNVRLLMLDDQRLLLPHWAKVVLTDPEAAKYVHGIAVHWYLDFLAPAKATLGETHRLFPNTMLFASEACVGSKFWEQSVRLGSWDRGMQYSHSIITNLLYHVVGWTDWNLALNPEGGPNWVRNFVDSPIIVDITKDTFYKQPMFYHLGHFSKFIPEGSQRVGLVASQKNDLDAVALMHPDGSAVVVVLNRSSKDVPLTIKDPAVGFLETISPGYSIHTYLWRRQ
Method in brief: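 Compounds titrated from 0.6 nM upwards against 0.2 nM enzyme in pH 5.9 citric acid/KH2PO4, taurocholate, tween-20; blue fluorogenic substrate 80 uM, 40 min room temperature, stopped and read Ex 365/Em 440 for AC50.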

[2] = AP1 Signaling Pathway (AID 357); conditions: ME-180 AP-1-bla reporter, EGF-induced, beta-lactamase ratio, 5 h; at 7.69 µM (top of the series) unless noted; also: % is scaled to controls: 0 for no effect and ±100 for the full control effect
Method in brief: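 ME-180 cells with beta-lactamase reporter under AP-1 response element, stimulated with EC50 EGF; compounds tested in titration series, 5 h at 37 °C. CCF4 substrate added 2.5 h at room temperature; 460/530 nm emission ratio gave %activity and AC50.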

[3] = target: Cytochrome P450 1A2 (Homo sapiens) (UniProt P05177); test: p450-cyp1a2 (AID 410; calls by dose curve; also: potency is read from the fitted curve at half-maximal effect;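 as to activity change, negative = inhibition: -100% = full effect of reference inhibitor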); conditions: recombinant CYP1A2, luciferin-ME demethylation, luminescence; series mostly up to 11.4 µM
Sequence of Cytochrome P450 1A2 (Homo sapiens) (P05177 whole entry, looked up): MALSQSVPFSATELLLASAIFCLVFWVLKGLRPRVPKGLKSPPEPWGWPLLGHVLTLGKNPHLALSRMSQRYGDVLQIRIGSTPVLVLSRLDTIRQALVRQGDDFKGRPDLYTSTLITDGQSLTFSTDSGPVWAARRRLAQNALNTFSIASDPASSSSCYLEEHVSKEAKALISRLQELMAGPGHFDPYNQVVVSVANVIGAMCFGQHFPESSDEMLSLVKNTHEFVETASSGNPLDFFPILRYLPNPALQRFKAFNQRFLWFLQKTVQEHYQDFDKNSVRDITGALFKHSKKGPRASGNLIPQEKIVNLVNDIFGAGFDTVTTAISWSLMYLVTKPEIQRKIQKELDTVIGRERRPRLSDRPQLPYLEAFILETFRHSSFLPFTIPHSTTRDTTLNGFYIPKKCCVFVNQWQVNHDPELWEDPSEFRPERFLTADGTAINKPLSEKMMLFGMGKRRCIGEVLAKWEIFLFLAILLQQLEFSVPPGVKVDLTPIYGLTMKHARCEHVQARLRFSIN
Method in brief: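 Human CYP1A2 (20nM) demethylated Luciferin-ME at its Km (100uM) in 100mM KPO4. After 10 min compound preincubation, NADPH regeneration ran the reaction 60 min at room temperature. Luciferin was read by luminescence, normalized to 57 uM furafylline.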

[4] = NFAT Signaling Pathway (AID 444); conditions: Jurkat NFAT-bla M1, carbachol, beta-lactamase ratio, 5 h; at 7.69 µM (top of the series) unless noted;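 also: carbachol stimulus at about its EC50 of 1 µM final; % is scaled to controls: 0 for no effect and ±100 for the full control effect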
Method in brief: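 Jurkat cells carrying an NFAT-driven β-lactamase reporter and co-transfected muscarinic M1 receptor were treated with compound plus carbachol (1 uM final, an EC50 level) for 5 h at 37 °C. CCF4 loading followed for 1 h at RT; 460/530 nm ratio gave %activity.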

[5] = Stat Signaling Pathway (AID 446); conditions: ME-180 SIE beta-lactamase reporter, IL-6 stimulated, 5 h; at 7.69 µM (top of the series) unless noted;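 also: ME-180 cervical cancer cells given 40 pM IL-6 alongside compound; SIE-controlled beta-lactamase reporter measured as 460/530 nm FRET emission ratio; % is scaled to controls: 0 for no effect and ±100 for the full control effect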
Method in brief: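 Reporter line: ME-180 cervical carcinoma, SIE-beta-lactamase. Treatment: compound with 40 pM IL-6, 5 hrs, 37 C, in low-serum OPTI-MEM with 10 mM HEPES pH 7.3. Detection: 460/530 nm fluorescence.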

[6] = target: Glucocorticoid receptor (Homo sapiens) (UniProt P04150); test: GR-GFP Redistribution (AID 450;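 active = compounds whose dose series gives a full or clear partial fitted curve of increased nuclear translocation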; also: potency is read from the fitted curve at half-maximal effect); conditions: U2OS GR-GFP nuclear translocation, laser cytometry, 2 h
Sequence of Glucocorticoid receptor (Homo sapiens) (P04150 whole entry, looked up, the tested form may be a part): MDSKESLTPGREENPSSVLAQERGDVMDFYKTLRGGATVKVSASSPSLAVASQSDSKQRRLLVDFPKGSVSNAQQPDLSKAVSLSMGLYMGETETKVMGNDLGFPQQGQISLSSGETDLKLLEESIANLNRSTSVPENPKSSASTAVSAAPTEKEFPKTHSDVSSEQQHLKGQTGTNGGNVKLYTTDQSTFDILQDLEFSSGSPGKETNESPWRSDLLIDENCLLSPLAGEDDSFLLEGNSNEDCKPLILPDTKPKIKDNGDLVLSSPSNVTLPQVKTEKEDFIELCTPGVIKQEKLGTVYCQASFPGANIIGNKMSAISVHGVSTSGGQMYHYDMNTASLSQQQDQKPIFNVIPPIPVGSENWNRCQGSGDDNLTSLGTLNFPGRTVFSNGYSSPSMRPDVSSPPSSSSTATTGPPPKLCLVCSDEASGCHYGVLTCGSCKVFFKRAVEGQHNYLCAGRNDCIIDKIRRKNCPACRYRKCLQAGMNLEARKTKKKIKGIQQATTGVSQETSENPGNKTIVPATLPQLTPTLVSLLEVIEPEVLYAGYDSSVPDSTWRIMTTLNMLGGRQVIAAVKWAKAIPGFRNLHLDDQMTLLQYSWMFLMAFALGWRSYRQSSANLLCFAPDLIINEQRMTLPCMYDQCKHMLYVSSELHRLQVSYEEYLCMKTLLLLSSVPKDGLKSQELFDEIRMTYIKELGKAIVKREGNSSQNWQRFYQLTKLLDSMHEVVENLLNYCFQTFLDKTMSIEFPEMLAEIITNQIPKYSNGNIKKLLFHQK

[7] = target: Glucocorticoid receptor (Homo sapiens) (UniProt P04150); test: GR-EFC Redistribution (AID 451; calls by dose curve; also: potency is read from the fitted curve at half-maximal effect); conditions: CHO-K1 GR-EFC translocation, beta-gal luminescence, 2 h
Method in brief: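 CHO-K1 cells stably expressing nuclear-localized β-gal enzyme acceptor and GR fused C-terminally to the enzyme donor fragment; ligand-driven nuclear translocation restores β-gal by complementation. Compounds titrated up to 46 uM final, 2 h at 37 °C; luminescence read.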

[8] = target: Mitogen-activated protein kinase 10 (Mus musculus) (UniProt Q61831); test: JNK3 AlphaScreen Assay (AID 530); conditions: JNK3 lysate, c-Jun phosphorylation; series mostly up to 11.4 µM;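 also: kinase came from lysate of stimulated human HepG2 cells; signal reports phosphorylation of biotinylated GST-cJun 1-79 at Ser73 with 10 µM ATP; % is scaled to controls: 0 for no effect and ±100 for the full control effect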
Method in brief: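 JNK3 came from HepG2 lysates pre-activated with IL-1beta and TNF-alpha and phosphorylated biotinylated GST-cJun (1-79) at 10 uM ATP, pH 7.6, room temperature. Compounds were titrated. AlphaScreen signal used anti-phospho-cJun (Ser73) antibody.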

[9] = target: 3',5'-cyclic-AMP phosphodiesterase 4B (Homo sapiens) (UniProt Q07343); test: qHTS Assay for Inhibitors of PDE-IV (AID 607; active = well fitted activation curve with a large enough effect in the main read-out, with a control signal flat, not every such curve was filed as active; also: % of control where 0% means no effect); conditions: HEK293 ACTOne CNG channel cells, membrane potential fluorescence; series mostly up to 22.9 µM
Sequence of 3',5'-cyclic-AMP phosphodiesterase 4B (Homo sapiens) (Q07343 whole entry, looked up): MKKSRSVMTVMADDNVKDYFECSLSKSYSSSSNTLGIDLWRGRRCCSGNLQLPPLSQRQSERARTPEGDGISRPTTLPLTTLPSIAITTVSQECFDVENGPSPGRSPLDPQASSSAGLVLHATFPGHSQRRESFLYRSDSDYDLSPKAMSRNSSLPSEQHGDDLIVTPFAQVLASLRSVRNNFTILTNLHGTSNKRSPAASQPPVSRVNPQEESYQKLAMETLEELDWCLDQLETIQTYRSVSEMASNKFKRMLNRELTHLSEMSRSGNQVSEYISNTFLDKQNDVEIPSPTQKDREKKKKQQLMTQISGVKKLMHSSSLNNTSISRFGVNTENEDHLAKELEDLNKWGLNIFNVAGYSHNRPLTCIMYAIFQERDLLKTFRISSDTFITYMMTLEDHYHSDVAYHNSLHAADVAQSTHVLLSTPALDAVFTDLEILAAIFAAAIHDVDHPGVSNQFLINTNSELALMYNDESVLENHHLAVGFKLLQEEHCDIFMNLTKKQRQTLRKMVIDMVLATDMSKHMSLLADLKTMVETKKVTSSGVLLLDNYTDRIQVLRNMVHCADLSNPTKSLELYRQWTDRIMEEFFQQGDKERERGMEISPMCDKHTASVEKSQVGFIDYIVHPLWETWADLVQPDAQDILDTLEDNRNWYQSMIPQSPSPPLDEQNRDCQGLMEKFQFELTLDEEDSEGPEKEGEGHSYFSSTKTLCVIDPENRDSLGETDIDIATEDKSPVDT
Method in brief: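 Cell-based read-out of cAMP via a modified cyclic nucleotide-gated channel and membrane potential dye (535/590 nm) in HEK293 cells expressing PDE4 endogenously. Compounds tested up to 22.9 uM final; 100 uM RO 20-1724 reference.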

NC(N)=N/N=C(\c1ccc(Cl)cc1)C1CC1
active: Potency [3] 0.794 µM
inactive: Potency [1] > 11.4 µM | activity change, negative = inhibition [2] 8.61% | activity change, negative = inhibition [4] -17.9% | activity, negative = inhibition [5] -1.61% | Potency [6] > 46 µM | Potency [7] > 9.22 µM | Potency [8] | Potency [9]

C[C@@](N)(Cc1c[nH]c2ccccc12)C(=O)O
inactive: Potency [1] > 11.4 µM | activity change, negative = inhibition [2] 13.6% | Potency [3] | activity change, negative = inhibition [4] -4.57% | activity, negative = inhibition [5] 10.9% | Potency [6] > 46 µM | Potency [7] > 9.22 µM | Potency [8] | Potency [9]

O=S(=O)(O)c1cc(N=[N+]([O-])c2cc(S(=O)(=O)O)c3ccccc3c2)cc2ccccc12
active: Potency [3] 1.26 µM
inactive: Potency [1] > 11.4 µM | activity change, negative = inhibition [2] 5.38% | activity change, negative = inhibition [4] 8.26% | activity, negative = inhibition [5] -2.62% | Potency [6] > 46 µM | Potency [7] > 9.22 µM | Potency [8] | Potency [9]

O=C(O)c1c2c(c(O)c3c1CN(C1CCCCC1)CO3)OCN(C1CCCCC1)C2
inactive: Potency [1] > 11.4 µM | activity change, negative = inhibition [2] 4.96% | Potency [3] | activity change, negative = inhibition [4] 29.1% | activity, negative = inhibition [5] 0.651% | Potency [6] > 46 µM | Potency [7] > 9.22 µM | Potency [8] | Potency [9]

O=C(O)CCC(=O)c1ccc2sc3ccccc3c2c1
active: Potency [3] 3.98 µM
inactive: Potency [1] > 11.4 µM | activity change, negative = inhibition [2] 3.02% | activity change, negative = inhibition [4] 7.45% | activity, negative = inhibition [5] -12.2% | Potency [6] > 46 µM | Potency [7] > 9.22 µM | Potency [8] | Potency [9]

CC(CCN)(CCN)[N+](=O)[O-]
inactive: Potency [1] > 11.4 µM | activity change, negative = inhibition [2] 10.4% | Potency [3] | activity change, negative = inhibition [4] 9.23% | activity, negative = inhibition [5] 5.23% | Potency [6] > 46 µM | Potency [7] > 9.22 µM | Potency [8] | Potency [9]

CCO[P@]1(=O)OC[C@@H]2O[C@H](n3cnc4c(N)ncnc43)[C@H](O)[C@@H]2O1
inactive: Potency [1] > 11.4 µM | activity change, negative = inhibition [2] -10.8% | activity change, negative = inhibition [3] -15.6% [at 2.29 µM] | activity change, negative = inhibition [4] 4.19% | activity, negative = inhibition [5] -5.06% | Potency [6] > 46 µM | Potency [7] > 9.22 µM | Potency [8] | Potency [9]

N[C@@H](Cc1[nH]nc2ccccc12)C(=O)O
inactive: Potency [1] > 11.4 µM | activity change, negative = inhibition [2] 5.54% | Potency [3] | activity change, negative = inhibition [4] -12.5% | activity, negative = inhibition [5] -0.642% | Potency [6] > 46 µM | Potency [7] > 9.22 µM | Potency [8] | Potency [9]

CC1CCC(O)([C@](C)(C(=O)O)c2ccccc2)CC1 (stereo partly specified)
inactive: Potency [1] > 11.4 µM | activity change, negative = inhibition [2] -5.12% | Potency [3] | activity change, negative = inhibition [4] -26.7% | activity, negative = inhibition [5] -1.34% | Potency [6] > 46 µM | Potency [7] > 9.22 µM | Potency [8] | Potency [9]

Cc1ccc(S(=O)(=O)NC(=O)OC23COCN2COC3)cc1
inactive: Potency [1] > 11.4 µM | activity change, negative = inhibition [2] 8.05% | Potency [3] | activity change, negative = inhibition [4] 27.6% | activity, negative = inhibition [5] 15.3% | Potency [6] > 46 µM | Potency [7] > 9.22 µM | Potency [8] | Potency [9]

O=C(O)c1ccccc1-c1ccccc1C(=O)Nc1ccc2c(c1)Cc1ccccc1-2
inactive: Potency [1] > 11.4 µM | activity change, negative = inhibition [2] 6.9% | activity change, negative = inhibition [3] -7.1% [at 2.29 µM] | activity change, negative = inhibition [4] -20.4% | activity, negative = inhibition [5] -24.1% | Potency [6] > 46 µM | Potency [7] > 9.22 µM | Potency [8] | Potency [9]

Cc1[nH]c(N)nc(=S)c1CCC(=O)O
inactive: Potency [1] > 11.4 µM | activity change, negative = inhibition [2] -7.6% | Potency [3] | activity change, negative = inhibition [4] 1.85% | activity, negative = inhibition [5] -3.94% | Potency [6] > 46 µM | Potency [7] > 9.22 µM | Potency [8] | Potency [9]

Cc1ccc(S(=O)(=O)O[C@@H]2[C@H]([C@@H]3COC(C)(C)O3)O[C@H]3OC(C)(C)O[C@@H]32)cc1
inactive: Potency [1] > 11.4 µM | activity change, negative = inhibition [2] 1.73% | Potency [3] | activity change, negative = inhibition [4] 3.01% | activity, negative = inhibition [5] 7.9% | Potency [6] > 46 µM | Potency [7] > 9.22 µM | Potency [8] | Potency [9]

NCC(=O)Nc1ccc(Cl)cc1C(=O)c1ccc[nH]1
inactive: Potency [1] > 11.4 µM | activity change, negative = inhibition [2] -2.05% | activity change, negative = inhibition [4] -24.8% | activity, negative = inhibition [5] -3.02% | Potency [6] > 46 µM | Potency [7] > 9.22 µM | Potency [8] | Potency [9]
active: Potency [3] 3.16 µM
